tim10-1 inh = growth inhibitors of tim10-1 mutant yeast, primary screen, luminescence, uHTS; AID 463190, 2010; S. cerevisiae tim10-1 ts strain growth, BacTiter-Glo, 24 h; inhibition, % at 20 µM; hit rate 2.2% among 330,000;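 active = inhibition of at least 40%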;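 note: mutant grown at 25 °C; 0% = DMSO wells with yeast and 100% = wells holding no yeast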
NLRP3 yeast inh = NALP3 inflammasome inhibitors in reconstituted yeast, primary screen, luminescence, uHTS. Yeast reconstituted NLRP3/ASC/caspase-1, beta-gal luminescence, 24 h. inhibition, % at 10 µM. hit rate 0.39% among 330,000;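 active = inhibition of 50% or more; inactive = inhibition below 50%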;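 note: plate controls were induced DMSO wells for no effect and uninduced yeast grown without galactose for full effect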
tim23-1 inh = growth inhibitors of tim23-1 mutant yeast, primary screen, luminescence, uHTS. S. cerevisiae tim23-1 growth, BacTiter-Glo luminescence, 24 h. inhibition, % at 20 µM. hit rate 1.3% among 330,000. AID 463212, 2010;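 active = growth inhibition of the mutant yeast at or above 50%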;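 note: temperature-sensitive mutant grown at 25 °C; plate controls were DMSO-treated mutant yeast for no effect and medium wells lacking yeast for full effect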
TIM10 inh = growth inhibitors of isogenic TIM10 control yeast, primary screen, counter-screen for tim10-1 yeast inhibitor project, luminescence, uHTS. S. cerevisiae TIM10 strain growth, BacTiter-Glo luminescence, 24 h. inhibition, % at 10 µM. hit rate 1.4% among 330,000. AID 463195, 2010;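 active = inhibition of 40% or more at the single tested concentration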;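 note: wild-type TIM10 isogenic control strain grown at permissive 25 °C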
PfHsp90 set2 = growth inhibition of PfHsp90-expressing yeast, primary screen, antimalarial PfHsp90 inhibitor project, S. cerevisiae, BacTiter-Glo luminescence, single point, set 2; BacTiter-Glo ATP, 48 h; yeast lacking PDR1 and PDR3 efflux regulators; inhibition, % at 9.4 µM; hit rate 0.32% among 310,000;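 active = every replicate shows inhibition above about 80%, whatever the replicate mean, limit read from the data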;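 note: 0% = DMSO neutral controls and 100% = 20 µM radicicol positive controls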
SKKanGAS inh = S. pyogenes SKKanGAS growth inhibitors in kanamycin, primary screen, streptokinase expression inhibitor project, SKKanGAS strain, BacTiter-Glo luminescence | 6 h | inhibition, % at 7.5 µM | hit rate 1.3% among 300,000;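 active = mean replicate score, as percent of positive control median, at least 50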;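 note: strain carries kanamycin resistance gene driven by streptokinase promoter and grows in 40 µg/ml kanamycin; loss of luminescence reflects streptokinase promoter inhibition or plain growth inhibition; 0% = median of DMSO wells and 100% = positive control at its reference dose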
TIM10 conf = growth inhibitors of wild-type TIM10 yeast, confirmation, counter-screen for tim10-1 synthetic lethality project, single concentration, luminescence, S. cerevisiae. shares compounds with TIM10 inh. S. cerevisiae tim10 strain growth, BacTiter-Glo luminescence, 24 h. hit rate 63% among 4,600. inhibition, % at 10 µM;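 active = inhibition of yeast growth at or above a set limit in either of two replicates at 10 µM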;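 note: this counterscreen used the strain with wild-type TIM10; 0% = yeast with DMSO and 100% = medium wells lacking yeast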
An asterisk follows results filed as active; x = no result shown. Sampled rows, rich in hits. Any-hit rate of the full collection: about 4.5%.

SMILES	tim10-1 inh	NLRP3 yeast inh	tim23-1 inh	TIM10 inh	PfHsp90 set2	SKKanGAS inh	TIM10 conf
Cc1cccc(N2CC(C(=O)NCCC3=CCCCC3)CC2=O)c1C (configuration not stated)	21	14	15	1	x	17	x
COc1cccc(NC(=O)c2ccc(CN3CCN(c4ccccc4)CC3)cc2)c1	27	31	26	51*	-27	-4	21
CC(C)n1c(N2CCN(C(=O)Nc3ccccc3)CC2)nc2ccccc21	20	3	24	44*	-12	2	43*
CC(c1ccccc1)n1c(CCCO)nc2ccccc21 (configuration not stated)	8	8	4	-5	16	-4	x
COc1ccccc1-n1cnc2c(c1=O)c1nc3ccccc3nc1n2-c1ccc(C)cc1	39	-4	34	46*	-11	7	21
O=C(Cc1ccc(Cl)c(Cl)c1)NC1CCCCCC1	6	39	23	1	-16	17	x
CNC(=O)c1cc2c(ccc3ccccc32)o1	38	20	37	61*	4	-16	59*
COc1ccc(CCCC(=O)N/N=C/c2cccc(OC)c2O)cc1C	6	13	35	55*	-4	75*	-10
CCOC(=O)c1cc(NC(=O)CN2CCCC2)cc(C(=O)OCC)c1	2	0	7	5	-1	-5	x
CCOC(=O)c1ccc(N2C(=O)CC(N(C)CCc3ccc(OC)c(OC)c3)C2=O)cc1 (configuration not stated)	35	25	36	43*	112*	-7	46*
C=CCOC(=O)C1=C(C)NC(=S)NC1/C=C/c1ccccc1 (configuration not stated)	29	15	7	43*	-4	-1	1
COc1ccc(Oc2nc(C)nc3c2oc2ccccc23)cc1	17	42	19	21	10	6	x
CC12CC(c3ccccc3O1)N(C(=O)c1ccco1)C(=S)N2c1ccc(F)cc1 (configuration not stated)	38	-1	48	42*	23	-3	40*
Cc1ccnc(NS(=O)(=O)c2ccc3ccccc3c2)n1	-20	9	6	-4	12	4	x
COCCn1nnnc1C(c1cccs1)N1CCCC(C)C1 (configuration not stated)	8	10	6	3	-24	2	x
Cc1ccc(S(=O)(=O)N2[C@@H](c3ccc(Br)cc3)C(C(=O)O)=C[C@H]2C(C)(C)C)cc1	4	-1	10	12	-12	x	x
COc1ccc(NC(=O)CSc2n[nH]c(=O)n2Cc2ccccc2)cc1Cl	0	16	-5	-17	1	-5	x
O=C1c2ccccc2C(=O)c2cc(NC(=O)C3CC3)ccc21	34	36	38	44*	7	-10	16
COc1cc(/C=N/NC(=S)NC2CC3C=CC2C3)cc(OC)c1OC (configuration not stated)	11	20	41	49*	-16	-16	31*
O=C1C(c2ccnc3ccccc23)=C(O)c2ccccc21	13	10	23	55*	24	12	38*
[O-][n+]1nc2ccccc2c2ccccc21	x	x	x	x	-4	x	x
O=c1c(Cl)c(N2CCCCC2)cnn1-c1nc2ccccc2[nH]1	4	13	39	9	39	27	x
O=C1ON=C(c2ccccc2)/C1=C/c1ccco1	36	10	41	19	x	7	x
COc1ccccc1/C=C/C1(C(=O)NC2CCCC2)CC(=O)N1c1ccc(F)cc1 (configuration not stated)	38	3	35	41*	-2	16	21
CCN(CC)S(=O)(=O)c1ccc(O)c(C(=O)OCC(=O)N2CCCC2)c1	-6	20	12	4	27	6	x
COc1ccc(/C=N/Nc2nc(Nc3ccccc3)nc(N3CCCCC3)n2)c(OC)c1	30	22	25	41*	4	19	-32
Cc1cccc(NC(=S)N/N=C(\c2ccccc2)C(C)C)c1	39	16	40	54*	-9	69*	40*
